Reference: PubChem BioAssay AID1159580 (chemical genetic matrix, 2015)
Screen size: about 5,500 compounds; about 2,000 (36%) were called active. Another 18% or so got no clear call; they are omitted. Rule as the data show it: active = normalized growth mostly below about 0.91 (no sharp cut-off); inconclusive = no clear call, values can overlap the other calls; inactive = mostly above about 0.92. The list shows a part of the results.

Test: chemical genetic growth profiling, strain panel (AID 1159580);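 also: tested at 20 µM; growth read once vehicle control cultures reached saturation at 30 °C; 1 = growth at the plate median or of vehicle wells; lower values mean less growth of the strain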
Settings: growth OD
[1] = S. cerevisiae deletion strains, locus YAL013W, strain DEP1, hits give low values
[2] = S. cerevisiae deletion strains, locus YBR229C, strain ROT2, hits give low values
[3] = S. cerevisiae deletion strains, locus YCL061C, strain MRC1, hits give low values
[4] = S. cerevisiae deletion strains, locus YDL101C, strain DUN1, hits give low values
[5] = S. cerevisiae deletion strains, locus YDR150W, strain NUM1, hits give low values
[6] = S. cerevisiae deletion strains, locus YEL061C, strain CIN8, hits give low values
[7] = S. cerevisiae deletion strains, locus YGR078C, strain PAC10, hits give low values
[8] = S. cerevisiae deletion strains, locus YHR030C, strain SLT2, hits give low values
[9] = S. cerevisiae deletion strains, locus YHR087W, strain rtc3, hits give low values
[10] = S. cerevisiae deletion strains, locus YJL187C, strain SWE1, hits give low values
[11] = S. cerevisiae deletion strains, locus YJR043C, strain POL32, hits give low values
[12] = S. cerevisiae deletion strains, locus YJR075W, strain HOC1, hits give low values
[13] = S. cerevisiae deletion strains, locus YLR039C, strain RIC1, hits give low values
[14] = S. cerevisiae deletion strains, locus YLR058C, strain SHM2 (second series), hits give low values
[15] = S. cerevisiae deletion strains, locus YLR085C, strain ARP6, hits give low values
[16] = S. cerevisiae deletion strains, locus YLR262C, strain YPT6, hits give low values
[17] = S. cerevisiae deletion strains, locus YML094W, strain GIM5, hits give low values
[18] = S. cerevisiae deletion strains, locus YMR219W, strain ESC1, hits give low values
[19] = S. cerevisiae deletion strains, locus YMR263W, strain SAP30, hits give low values
[20] = S. cerevisiae deletion strains, locus YNL153C, strain GIM3, hits give low values
[21] = S. cerevisiae deletion strains, locus YNL298W, strain CLA4 (second series), hits give low values
[22] = S. cerevisiae deletion strains, locus YNL322C, strain KRE1, hits give low values
[23] = S. cerevisiae deletion strains, locus YNR030W, strain Alg12, hits give low values
[24] = S. cerevisiae deletion strains, locus YPL055C, strain LGE1, hits give low values
[25] = S. cerevisiae deletion strains, locus YPL241C, strain CIN2, hits give low values
[26] = S. cerevisiae deletion strains, locus YPR135W, strain CTF4, hits give low values
[27] = S. cerevisiae deletion strains, locus YDL134C, strain PPH21, hits give low values
[28] = S. cerevisiae deletion strains, locus YKL190W, strain CNB1, hits give low values
[29] = S. cerevisiae strains, strain wild type, hits give low values

Measured: normalized growth

FC(F)(F)c1cc(-n2c(CCc3nc(-c4ccc(Cl)cc4)no3)n[nH]c2=S)cc(C(F)(F)F)c1
inactive: [1] 0.996 | [2] 0.991 | [3] 0.985 | [4] 0.946 | [5] 0.867 | [6] 1.04 | [7] 0.963 | S. cerevisiae deletion strains, locus YGR229C, strain SMI1, hits give low values 0.991 | [8] 0.993 | [9] 1.03 | [10] 1.01 | [11] 0.978 | [12] 0.978 | [13] 1.05 | [14] 1.01 | [15] 0.97 | [16] 1.02 | [17] 1.03 | [18] 0.994 | [19] 0.957 | [20] 0.95 | [21] 0.981 | [22] 0.989 | [23] 0.975 | S. cerevisiae deletion strains, locus YOL006C, strain TOP1, hits give low values 0.994 | [24] 0.994 | [25] 0.965 | [26] 0.879

O=C(NCc1nc(-c2ccc(C(F)(F)F)cc2)no1)Nc1ccc(F)cc1F
active: [27] 0.857
inactive: [1] 1.01 | [2] 0.987 | [4] 0.975 | [5] 1.03 | [6] 0.996 | [7] 0.996 | [8] 1.07 | [9] 0.973 | [10] 0.997 | [11] 1 | [12] 0.967 | [28] 1.01 | [13] 0.981 | [14] 1.01 | [15] 1.04 | [16] 1.02 | [17] 0.968 | [18] 1 | S. cerevisiae deletion strains, locus YMR307W, strain GAS1, hits give low values 0.894 | [20] 0.987 | [21] 1.03 | [22] 1.02 | [23] 0.988 | [24] 0.846 | [25] 0.966 | [26] 1.01 | [29] 1.02

O=C(O)CC(CC(=O)Nc1ccc(I)cc1F)c1ccc(C(F)(F)F)cc1 (configuration not stated)
inactive: [1] 0.99 | [2] 0.99 | [3] 0.978 | [4] 0.985 | [27] 0.981 | [5] 0.972 | [6] 1 | [7] 1 | [8] 1 | [9] 0.981 | [11] 1 | [12] 0.943 | [28] 1.01 | [13] 1.02 | [14] 0.975 | [15] 1 | [16] 1.02 | [17] 0.989 | [18] 0.984 | [19] 0.969 | S. cerevisiae deletion strains, locus YNL128W, strain TEP1, hits give low values 0.995 | [20] 1.01 | [21] 1.05 | [22] 0.973 | [23] 0.927 | [24] 0.968 | [25] 0.986 | [26] 1.03 | [29] 1

C=Cc1c(C)c2[n-]c1=Cc1[n-]c(c(CC)c1C)C=c1[n-]c3c(c1C)C(=O)C(C(=O)[O-])C=3c1[n-]c(c(C)c1CCC(=O)[O-])C=2.[Cu] (configuration not stated)
inactive: S. cerevisiae deletion strains, locus YAL021C, strain ccr4, hits give low values 1.07 | S. cerevisiae deletion strains, locus YAL026C, strain drs2, hits give low values 1.02 | S. cerevisiae deletion strains, locus YBL061C, strain skt5, hits give low values 1.08 | S. cerevisiae deletion strains, locus YBR009C, strain hhf1, hits give low values 1.02 | S. cerevisiae deletion strains, locus YBR023C, strain chs3, hits give low values 1.07 | S. cerevisiae deletion strains, locus YBR171W, strain sec66, hits give low values 1.09 | S. cerevisiae deletion strains, locus YBR231C, strain swc5, hits give low values 1.08 | S. cerevisiae deletion strains, locus YBR279W, strain paf1, hits give low values 1.06 | S. cerevisiae deletion strains, locus YCL011C, strain gbp2, hits give low values 1.05 | S. cerevisiae deletion strains, locus YCL016C, strain dcc1, hits give low values 1.03 | [3] 1.03 | S. cerevisiae deletion strains, locus YCL069W, strain vba3, hits give low values 1.07 | S. cerevisiae deletion strains, locus YDL005C, strain med2, hits give low values 1.08 | S. cerevisiae deletion strains, locus YDR159W, strain sac3, hits give low values 1.09 | S. cerevisiae deletion strains, locus YDR335W, strain msn5, hits give low values 1.02 | S. cerevisiae deletion strains, locus YDR392W, strain spt3, hits give low values 1.11 | S. cerevisiae deletion strains, locus YEL003W, strain gim4, hits give low values 1.03 | S. cerevisiae deletion strains, locus YEL037C, strain rad23, hits give low values 1.07 | S. cerevisiae deletion strains, locus YER015W, strain faa2, hits give low values 1.02 | S. cerevisiae deletion strains, locus YFR010W, strain ubp6, hits give low values 1.1 | S. cerevisiae deletion strains, locus YGL167C, strain pmr1, hits give low values 1.08 | S. cerevisiae deletion strains, locus YGL173C, strain kem1, hits give low values 1.02 | S. cerevisiae deletion strains, locus YGL240W, strain doc1, hits give low values 1.03 | S. cerevisiae deletion strains, locus YGL253W, strain hxk2, hits give low values 1.02 | S. cerevisiae deletion strains, locus YHR027C, strain rpn1, hits give low values 1.05 | [8] 0.992 | S. cerevisiae deletion strains, locus YHR079C, strain IRE1, hits give low values 0.998 | S. cerevisiae deletion strains, locus YHR142W, strain chs7, hits give low values 1.08 | S. cerevisiae deletion strains, locus YJL092W, strain hpr5, hits give low values 1.07 | S. cerevisiae deletion strains, locus YJL095W, strain BCK1, hits give low values 0.957 | S. cerevisiae deletion strains, locus YJL164C, strain tpk1, hits give low values 1.05 | S. cerevisiae deletion strains, locus YJL166W, strain qcr8, hits give low values 1.01 | S. cerevisiae deletion strains, locus YJR066W, strain TOR1, hits give low values 0.957 | S. cerevisiae deletion strains, locus YKL160W, strain elf1, hits give low values 1.06 | S. cerevisiae deletion strains, locus YLL001W, strain dnm1, hits give low values 1.06 | S. cerevisiae deletion strains, locus YLR027C, strain aat2, hits give low values 1.07 | S. cerevisiae deletion strains, locus YLR113W, strain HOG1, hits give low values 0.999 | S. cerevisiae deletion strains, locus YLR221C, strain rsa3, hits give low values 1.01 | S. cerevisiae deletion strains, locus YLR258W, strain gsy2, hits give low values 1.07 | S. cerevisiae deletion strains, locus YLR262C, strain YPT6 (second series), hits give low values 1.09 | S. cerevisiae deletion strains, locus YLR320W, strain mms22, hits give low values 1.06 | S. cerevisiae deletion strains, locus YLR342W, strain FKS1, hits give low values 1.04 | S. cerevisiae deletion strains, locus YLR357W, strain rsc2, hits give low values 1.08 | S. cerevisiae deletion strains, locus YLR370C, strain arc18, hits give low values 1.04 | S. cerevisiae deletion strains, locus YLR384C, strain iki3, hits give low values 1.08 | S. cerevisiae deletion strains, locus YML120C, strain ndi1, hits give low values 1.03 | S. cerevisiae deletion strains, locus YMR058W, strain fet3, hits give low values 0.967 | S. cerevisiae deletion strains, locus YMR205C, strain PFK2, hits give low values 1.11 | S. cerevisiae deletion strains, locus YNL183C, strain NPR1, hits give low values 0.862 | S. cerevisiae deletion strains, locus YNL209W, strain ssb2, hits give low values 1.04 | S. cerevisiae deletion strains, locus YNL248C, strain rpa49, hits give low values 1.03 | S. cerevisiae deletion strains, locus YNL322C, strain KRE1 (second series), hits give low values 1.08 | S. cerevisiae deletion strains, locus YOR001W, strain rrp6, hits give low values 1.05 | S. cerevisiae deletion strains, locus YOR070C, strain gyp1, hits give low values 1.05 | S. cerevisiae deletion strains, locus YOR080W, strain dia2, hits give low values 1.06 | S. cerevisiae deletion strains, locus YOR083W, strain WHI5, hits give low values 0.992 | S. cerevisiae deletion strains, locus YOR106W, strain vam3, hits give low values 0.999 | S. cerevisiae deletion strains, locus YOR231W, strain MKK1, hits give low values 1.01 | S. cerevisiae deletion strains, locus YOR270C, strain vph1, hits give low values 1.15 | S. cerevisiae deletion strains, locus YOR290C, strain snf2, hits give low values 1.06 | S. cerevisiae deletion strains, locus YPL051W, strain arl3, hits give low values 1.07 | S. cerevisiae deletion strains, locus YPL078C, strain atp4, hits give low values 1.03 | S. cerevisiae deletion strains, locus YPL256C, strain CLN2, hits give low values 1.05
active: S. cerevisiae deletion strains, locus YAL030W, strain snc1, hits give low values 1.09 [resistant] | S. cerevisiae deletion strains, locus YCR088W, strain abp1, hits give low values 1.11 [resistant] | S. cerevisiae deletion strains, locus YDL040C, strain nat1, hits give low values 1.08 [resistant] | S. cerevisiae deletion strains, locus YDR001C, strain nth1, hits give low values 1.1 [resistant] | S. cerevisiae deletion strains, locus YDR069C, strain doa4, hits give low values 1.12 [resistant] | S. cerevisiae deletion strains, locus YDR137W, strain rgp1, hits give low values 1.16 [resistant] | S. cerevisiae deletion strains, locus YDR195W, strain ref2 1.28 [resistant] | S. cerevisiae deletion strains, locus YDR297W, strain sur2, hits give low values 1.08 [resistant] | S. cerevisiae deletion strains, locus YDR334W, strain swr1, hits give low values 1.11 [resistant] | S. cerevisiae deletion strains, locus YEL061C, strain CIN8 (second series), hits give low values 1.09 [resistant] | S. cerevisiae deletion strains, locus YER016W, strain bim1, hits give low values 1.09 [resistant] | S. cerevisiae deletion strains, locus YER111C, strain swi4, hits give low values 1.09 [resistant] | S. cerevisiae deletion strains, locus YER155C, strain BEM2 (second series), hits give low values 1.17 [resistant] | S. cerevisiae deletion strains, locus YGL227W, strain vid30, hits give low values 1.1 [resistant] | S. cerevisiae deletion strains, locus YHR013C, strain ard1, hits give low values 1.18 [resistant] | S. cerevisiae deletion strains, locus YJL095W, strain BCK1 (second series), hits give low values 1.09 [resistant] | S. cerevisiae deletion strains, locus YJL115W, strain asf1, hits give low values 1.11 [resistant] | S. cerevisiae deletion strains, locus YJL129C, strain trk1, hits give low values 1.15 [resistant] | S. cerevisiae deletion strains, locus YJL154C, strain vps35, hits give low values 1.09 [resistant] | [10] 1.08 [resistant] | S. cerevisiae deletion strains, locus YKR026C, strain gcn3, hits give low values 1.1 [resistant] | S. cerevisiae deletion strains, locus YKR091W, strain srl3, hits give low values 1.08 [resistant] | S. cerevisiae deletion strains, locus YLL026W, hits give low values 1.08 [resistant] | S. cerevisiae deletion strains, locus YLL041C, strain sdh2, hits give low values 1.08 [resistant] | S. cerevisiae deletion strains, locus YMR125W, strain sto1, hits give low values 1.13 [resistant] | S. cerevisiae deletion strains, locus YMR129W, hits give low values 1.08 [resistant] | S. cerevisiae deletion strains, locus YMR231W, strain pep5, hits give low values 1.08 [resistant] | S. cerevisiae deletion strains, locus YNL071W, strain lat1, hits give low values 1.09 [resistant] | S. cerevisiae deletion strains, locus YNR049C, strain mso1, hits give low values 1.09 [resistant] | S. cerevisiae deletion strains, locus YOR265W, strain rbl2, hits give low values 1.09 [resistant] | S. cerevisiae deletion strains, locus YPL106C, strain sse1, hits give low values 1.16 [resistant] | S. cerevisiae deletion strains, locus YPL240C, strain hsp82, hits give low values 1.09 [resistant]

Cc1nc2sccn2c(=O)c1CCN1CCC(=C(c2ccccc2)c2ccc(F)cc2)CC1
inactive: [1] 0.965 | S. cerevisiae deletion strains, locus YAL040C, strain CLN3, hits give low values 0.99 | S. cerevisiae deletion strains, locus YCL061C, strain MRC1 (second series), hits give low values 0.993 | [5] 0.995 | S. cerevisiae deletion strains, locus YDR363W, strain ESC2, hits give low values 0.985 | [12] 1.01 | [19] 0.992 | S. cerevisiae deletion strains, locus YNL175C, strain NOP13, hits give low values 1.04 | S. cerevisiae deletion strains, locus YNL197C, strain WHI3, hits give low values 1.05 | S. cerevisiae deletion strains, locus YNL224C, strain SQS1, hits give low values 1.02 | [22] 0.956 | [25] 0.992
